Screens from PubChem.
H9c2 protect: cardioprotection against H2O2-induced cell death, primary screen, uHTS, H9c2 cells, ATPLite luminescence; H9c2 cardiomyocytes, H2O2 injury protection, 2 h; protection from H2O2 cell death, % at 20 µM; 360,000 tested, 0.63% active; AID 588492, 2011;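 active = compounds giving at least 50% protection of heart cells from peroxide-induced death in the single-dose screen, raw or plate-pattern-corrected value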;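 also: 0% = DMSO wells with peroxide and 100% = DMSO wells without peroxide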
SMARCA2 activ: SMARCA2 (BRM) function activators, primary screen, cell-based, luminescence, high throughput. MG213 cells, MMTV-luciferase reporter, dexamethasone, overnight. activation, % at 9.1 µM. 370,000 tested, 1% active. AID 652017, 2013; in the data active = activation above about 7.8%;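 also: 0% = vehicle wells and 100% = reference activator wells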
COUP-TFII inh: NR2F2 transcriptional activity inhibitors, primary screen, cell-based, luciferase reporter, HEK293T, luminescence. HEK293T NGFI-A luciferase reporter. 370,000 tested, 0.7% active. inhibition, % at 8.6 µM. COUP transcription factor 2 (Homo sapiens), P24468;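 active = inhibition above a per-plate cutoff, mean inhibition of test wells between control levels plus 3 SD, cut at about 38% in these data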;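 also: cells cotransfected with COUP-TFII expression vector driving the NGFI-A reporter; 0% = median of COUP-TF2 test wells and 100% = reporter-only cells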
Target sequence (P24468 whole entry, looked up): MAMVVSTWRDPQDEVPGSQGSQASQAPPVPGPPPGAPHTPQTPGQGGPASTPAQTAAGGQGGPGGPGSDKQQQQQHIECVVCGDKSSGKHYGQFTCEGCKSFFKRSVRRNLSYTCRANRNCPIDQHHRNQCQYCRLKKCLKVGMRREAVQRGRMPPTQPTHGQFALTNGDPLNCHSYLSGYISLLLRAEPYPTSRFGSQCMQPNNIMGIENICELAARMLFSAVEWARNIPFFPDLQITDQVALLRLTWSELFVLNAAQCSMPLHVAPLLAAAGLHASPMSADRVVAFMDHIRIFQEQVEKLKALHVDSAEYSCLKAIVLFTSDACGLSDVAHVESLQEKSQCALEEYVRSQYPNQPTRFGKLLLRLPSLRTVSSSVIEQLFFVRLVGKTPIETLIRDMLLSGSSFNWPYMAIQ
FXN GAA850 act: FXN promoter activators, primary screen, cell-based, luciferase luminescence, HEK293 lucGAA850 | HEK293 lucGAA850 FXN promoter luciferase reporter, 24 h; percent of 10 µM SAHA response | activation, % at 6 µM | 360,000 tested, 0.56% active | AID 540364, 2011;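 active = activation above the average of all compounds screened plus 3 SD, cutoff fixed separately per campaign, cut at about 7.5% in these data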;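 also: 0% = DMSO wells and 100% = 10 µM SAHA wells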
Gli-Sufu block: Gli-Sufu pathway antagonists, primary screen, luciferase luminescence, Sufu-KO-LIGHT cells, uHTS. inhibition, % at 5 µM. 340,000 tested, 0.74% active. Sufu-KO-LIGHT fibroblasts, Gli luciferase reporter luminescence;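 active = inhibition above about 55%, limit read from the data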;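 also: 0% = DMSO-treated cells and 100% = wells with medium but no cells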
GalR3 antagonist: GalR3 antagonists in HEK293 cells, primary screen, cell-based, fluorescence readout; 360,000 tested, 0.44% active; HEK293 GalR3-CNG cAMP membrane potential fluorescence; galR3 body fused to GalR1 C-terminus; Galanin receptor type 3 (Homo sapiens), O60755; inhibition, % at 3 µM;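 active = inhibition above the screen-wide average plus 3 SD, cut at about 13% in these data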;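 also: forskolin and galanin both at EC90 stimulate the cells; cAMP rise reported by CNG channel membrane potential dye signal; 0% = forskolin plus galanin with DMSO and 100% = forskolin alone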
Numbers without * were called inactive; nt = no result shown. An excerpt weighted towards active compounds, which were near 3.4% of everything screened.

SMILES	H9c2 protect	SMARCA2 activ	COUP-TFII inh	FXN GAA850 act	Gli-Sufu block	GalR3 antagonist
CC(NC(=O)COC(=O)CCc1nc2ccccc2c(=O)[nH]1)c1ccccc1 (stereo not drawn)	35	-2	18	2	-2	-5
C/C(=N\Nc1nc(C)cc(-c2ccccc2)n1)c1ccc(C)o1	48*	4	7	0	1	-7
O=C(/C=C/c1ccccc1)NCCOc1ccccc1	2	7.8*	-17	6	-29	-5
C=CCN1[C@H](CO)[C@H](c2ccccc2)[C@@H]1C#N	nt	-3	-9	nt	nt	nt
O=C(NCC(=O)N(Cc1cccs1)C(C(=O)NC1CCCCC1)c1ccco1)c1ccco1 (stereo not drawn)	77*	-2	0	0	6	-4
O=C(Nc1ccc2c(c1)[nH]c(=O)c1ccccc12)C(F)(F)F	64*	-4	-17	2	30	-2
CC(C)(C)OC(=O)C[C@H]1C/C=C\C[C@H](CC(=O)N[C@H](CO)Cc2ccccc2)C(=O)N[C@H](Cc2ccccc2)COC1=O	58*	-1	-8	-2	0	-3
CCCN1CCN(C(=O)C2CCN(S(=O)(=O)c3ccc4c(c3)NC(=O)C(C)S4)CC2)CC1 (stereo not drawn)	2	-1	11	1	-9	4
COCCOC(=O)N1CCCCC1c1cc(C(=O)NCc2ccc(Cl)c(Cl)c2)no1 (stereo not drawn)	0	-5	15	2	nt	-6
COC(=O)C[C@H]1CC[C@@H](NC(=O)c2ccncc2)[C@@H](CO)O1	nt	-6	-7	nt	nt	-7
CC(C)(C)OC(=O)N1CCC[C@H]1c1nnc(SCC(=O)Nc2ccc(Br)cc2)o1	60*	-2	6	1	9	4
Cc1cc(C)c(C)c(S(=O)(=O)N2CCN(C(=O)c3cc(=O)[nH]c4ccccc34)CC2)c1C	79*	-3	2	-5	-7	-5
O=C(NCC(F)(F)F)C1C(=O)Nc2ccccc2C(=O)N1Cc1ccccc1 (stereo not drawn)	nt	-2	9	nt	nt	-5
CCOc1ccc(NC(=O)c2cc3c(=O)n(C)c4ccccc4c3n2C)cc1	66*	0	-23	0	3	6
O=C(c1cscn1)N1CCC(Oc2cccnc2)CC1	nt	-1	-9	nt	nt	nt
C#CCOCCOCCOCCNc1nc(N2CCN(C(=O)[C@H](CCCCN)n3cc([C@@H](N)C(C)CC)nn3)CC2)nc(N2CCN(C(=O)[C@H](CCCCN)n3cc([C@@H](N)C(C)CC)nn3)CC2)n1 (stereo partly drawn)	nt	nt	4	nt	nt	nt
CCOC(=O)C1=C(COC(=O)COc2ccc(C#N)cc2)NC(=O)NC1C (stereo not drawn)	6	-2	-12	2	-6	-3
CNC(=S)N(Cc1ccco1)Cc1cc2cc(OC)ccc2[nH]c1=O	2	-4	-15	0	8	5
CC(=O)N1C[C@@H](CO)[C@@H](N(C)C(=O)C(C)(C)C)C[C@H]1c1ccccc1	4	0	-7	nt	nt	-3
O=C(COC(=O)c1c(F)cccc1F)Nc1ccc2[nH]c(=O)[nH]c2c1	11	0	6	1	5	0
COc1ccc(CNc2ncc(-c3ccc(F)cc3)n2C)c2ccccc12	6	-10	5	-10	56*	-14
O=C(NNC(=O)c1cc(Br)ccc1O)c1csc(N2CCOCC2)n1	66*	nt	nt	-1	13	nt
CCC(=O)c1cn(CC(=O)NCc2cccnc2)c2ccccc12	5	-1	0	0	6	-9
COc1ccc2c(c1)CCCN2C(=O)C1CCCN(S(=O)(=O)c2ccccc2)C1 (stereo not drawn)	nt	-6	17	nt	nt	nt
Cc1cc(C)n2nc(C(=O)N/N=C/c3ccccc3Cl)nc2n1	19	2	9	0	10	-3
SMILES	H9c2 protect	SMARCA2 activ	COUP-TFII inh	FXN GAA850 act	Gli-Sufu block	GalR3 antagonist
CC(C)(C)NC(=O)C(c1cccnc1)N(C(=O)c1cnc[nH]1)c1ccc(C(C)(C)C)cc1 (stereo not drawn)	nt	nt	17	nt	nt	nt
CCOc1cc(/C=N/NC(N)=O)cc(Br)c1OCC(=O)Nc1cccc2ccccc12	57*	-2	-14	-2	4	44*
Cc1ccc(/C(N)=N/OC(=O)c2cccs2)cc1	-14	-1	-64	3	-69	2
CC(C)CN1C(=O)[C@@]2(CC(=O)N(C)C2c2ccccc2)c2cc(-n3cc(CN(C)C)nn3)ccc21 (stereo partly drawn)	nt	0	1	nt	nt	nt
CN(C)S(=O)(=O)c1cccc(NC(=O)c2cccc(N3C(=O)CCC3=O)c2)c1	-1	-2	11	1	-10	-4
O=C(Nc1ccccc1Br)C(=O)N1CCCC1	-4	-2	-21	6	2	0
C/C(=N\NC(=O)CCCNc1ccc(C)cc1)c1ccccn1	58*	-1	-5	1	-3	-4
CCN1Cc2nnn(Cc3ccc(C)cc3)c2-c2ccccc2S1(=O)=O	nt	-2	11	nt	nt	nt
O=C(O)c1ccc2c(c1)S(=O)(=O)c1cc(N3CCN(c4cnccn4)CC3)ccc1C2=O	50*	1	15	0	nt	-4
Cc1cc(NC(=O)c2ccccc2)nc2c1c(=O)oc1ccccc12	41	1	11	-3	2	-5
CC(=O)Nc1cc(-c2ccc(C(=O)NC3CC3)cc2)cn2c(-c3cccc(C(C)=O)c3)cnc12	50*	-3	-13	-2	nt	-1
Cc1ccc(N=Cc2cc(Cl)cc(Cl)c2O)nc1	65*	-2	-12	-3	-6	-3
O=C(N/N=C/c1ccc(Cl)cc1Cl)c1ccncc1	3	0	4	2	-6	-3
Cc1c(-c2ccccc2)oc2c(C(=O)OCC(=O)Nc3ccc(C(N)=O)cc3)cccc2c1=O	74*	1	11	2	0	-5
Cc1ccc(CN2CCCCC(NC(=O)c3cccc([N+](=O)[O-])c3)C2=O)cc1 (stereo not drawn)	nt	-3	3	nt	nt	nt
O=C(Nc1ccc(C(F)(F)F)cc1)OC1CC2CC1[C@H]1CCCCN1C2 (stereo partly drawn)	nt	-1	-2	nt	nt	nt
COc1ccc(-c2csc(NC(=O)CCn3cnc4ccccc4c3=O)n2)cc1OC	58*	-2	-12	-6	8	-3
C/C(=N\NC(=O)c1nnn(-c2nonc2N)c1CN(C)c1ccccc1)c1ccccc1O	57*	-2	1	0	4	3
CC(C)(C)NC(=O)CSc1nc2ccc(Nc3nc(N4CCOCC4)nc(N4CCOCC4)n3)cc2s1	91*	1	6	1	32	-3
Fc1ccc(NC(=S)Nc2ccc3nccnc3c2)cc1	62*	1	-35	0	-9	-6
CC(Oc1ccc(F)cc1)C(=O)Nc1nc(-c2ccccn2)cs1 (stereo not drawn)	67*	2	15	0	7	-5
O=C(C[C@H]1C[C@H](C(=O)N2CCOCC2)[C@@]2(CCC3CCCC3)c3[nH]c4ccc(Cl)cc4c3CCN2C1=O)NCCN1CCOCC1	-24	-6	-12	-1	-3	-3
